Consider seven molecules from PubChem BioAssay.

Structures are written as SMILES. Activity calls are given as the source filed them.

The test system of assay [1] is Human papillomavirus type 1a protein E7 (residues 44-93). Nature of the assay: small molecules binding HPV E7 44-93 – biochemical, small-molecule microarray, residues 44-93, 635 nm fluorescence, primary screen (AID 1108).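 Further: E7 fragment applied at 1 µg/mL in TBST for 1 h at 4 C; score combines spot fluorescence with its signal to noise ratio.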 The settings on record: fluorescence 635 nm, higher = more signal.
A short description of assay [2]: hepatitis C replication reporter changes, two-sided – Huh7 cells, luciferase reporter, HCV replication inhibitor project, primary screen (AID 1109).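 Further: huh7 hepatoma cells harbouring a luciferase neomycin HCV replicon reporter; luciferase luminescence as measure of HCV replicon replication; test concentration not given here.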 The settings on record: Huh7 HCV replicon luciferase reporter, 48 h; higher = more signal.
The target of assay [3] is Left-right determination factor 2 (Homo sapiens) (UniProt O00292). The assay is described as follows: small molecules binding LEFTY2 protein – biochemical, small-molecule microarray, 635 nm fluorescence scan, primary screen (AID 1110). The settings on record: higher = more signal.
Left-right determination factor 2 (Homo sapiens), sequence (O00292 whole entry, looked up): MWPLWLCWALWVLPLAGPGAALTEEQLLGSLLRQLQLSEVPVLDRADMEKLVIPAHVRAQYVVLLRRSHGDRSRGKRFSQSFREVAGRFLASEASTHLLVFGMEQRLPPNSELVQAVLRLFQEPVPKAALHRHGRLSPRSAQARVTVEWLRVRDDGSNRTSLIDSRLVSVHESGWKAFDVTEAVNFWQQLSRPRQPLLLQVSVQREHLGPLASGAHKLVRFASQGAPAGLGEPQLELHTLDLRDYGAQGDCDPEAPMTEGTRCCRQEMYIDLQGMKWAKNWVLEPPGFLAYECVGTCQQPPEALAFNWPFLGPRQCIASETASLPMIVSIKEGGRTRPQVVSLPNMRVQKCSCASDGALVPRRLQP
The target in assay [4] is Calmodulin-1 (Homo sapiens) (UniProt P0DP23). Nature of the assay: small molecules binding calmodulin-1 with EGTA – biochemical, small-molecule microarray, Cy5-labelled CALM1, profiling panel (AID 1111).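 Further: labelled calmodulin applied in Tris saline Tween buffer holding calcium plus EGTA and DTT.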 The settings on record: Cy5-CALM1 binding fluorescence, higher = more signal.
For assay [5] the target is unchanged. Nature of the assay: small molecules binding Ca-loaded calmodulin-1 – biochemical, small-molecule microarray, Cy5-labelled CALM1, plus calcium, artefact control for SMM control-protein annotation, profiling panel (AID 1112).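 Further: score merges spot fluorescence with signal to noise from triplicate slides.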 The settings on record: Cy5-CALM1 binding fluorescence, higher = more signal.
Assay [6] is described as follows: probe aWnt5a binding to arrayed compounds – biochemical, biotinylated probe, 635/667 nm fluorescence, primary screen (AID 1113).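 Further: score merges 667 nm fluorescence intensity with signal-to-noise per printed feature.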 The settings on record: small-molecule microarray, higher = more signal.
A short description of assay [7]: probe aShh binding to arrayed compounds – biochemical, biotinylated probe, 635/667 nm fluorescence, primary screen (AID 1114).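 Further: probe is biotin-labelled aShh protein from a stem cell growth factor screen; measures binding of labelled protein to compounds printed on the slide; score merges feature fluorescence at 667 nm with signal-to-noise.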 The settings on record: small-molecule microarray, higher = more signal.
Assay [8] can be described thus: probe aNog binding to arrayed compounds – biochemical, biotinylated probe, 635/667 nm fluorescence, primary screen (AID 1115).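 Further: probe is biotinylated aNog protein used at 0.15 µg/mL for 1 h at 4 C; z-score combines 667 nm fluorescence of each spot with its signal to noise.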 The settings on record: small-molecule microarray, higher = more signal.
For assay [9], the target named is Torsin-1A-interacting protein 1 (Homo sapiens) (UniProt Q5JTV8). The assay is described as follows: compound microarray binding of lysate hLAP1 – cell lysate, small-molecule microarray, COS7 lysate, 635/667 nm fluorescence, primary screen (AID 1116). The settings on record: 635 nm fluorescence, higher = more signal.
Torsin-1A-interacting protein 1 (Homo sapiens), sequence (Q5JTV8 whole entry, looked up): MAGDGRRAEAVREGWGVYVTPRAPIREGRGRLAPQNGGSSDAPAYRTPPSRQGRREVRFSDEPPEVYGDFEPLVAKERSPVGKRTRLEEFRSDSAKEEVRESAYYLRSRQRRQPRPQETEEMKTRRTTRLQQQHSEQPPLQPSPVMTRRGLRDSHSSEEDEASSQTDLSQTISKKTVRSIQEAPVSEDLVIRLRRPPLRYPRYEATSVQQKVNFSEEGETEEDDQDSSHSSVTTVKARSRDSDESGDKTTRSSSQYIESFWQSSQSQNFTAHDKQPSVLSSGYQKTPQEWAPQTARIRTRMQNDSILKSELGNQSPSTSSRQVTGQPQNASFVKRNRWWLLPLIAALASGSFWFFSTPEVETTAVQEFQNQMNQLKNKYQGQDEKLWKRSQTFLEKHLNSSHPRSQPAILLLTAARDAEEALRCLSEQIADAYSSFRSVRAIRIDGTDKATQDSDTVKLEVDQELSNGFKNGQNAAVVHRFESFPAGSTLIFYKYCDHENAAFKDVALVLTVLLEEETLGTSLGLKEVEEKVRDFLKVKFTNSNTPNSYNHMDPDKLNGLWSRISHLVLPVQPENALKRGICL
For assay [10], the target named is Alpha-bungarotoxin (Bungarus multicinctus) (UniProt P60615). The assay is described as follows: compounds binding labelled alpha-BTX control protein – biochemical, small-molecule microarray, Alexa647 label, 635/667 nm fluorescence, artefact control for SMM control protein annotation, profiling panel (AID 1117). The settings on record: alpha-BTX-A647 binding fluorescence, higher = more signal.
Alpha-bungarotoxin (Bungarus multicinctus), sequence (P60615 whole entry, looked up): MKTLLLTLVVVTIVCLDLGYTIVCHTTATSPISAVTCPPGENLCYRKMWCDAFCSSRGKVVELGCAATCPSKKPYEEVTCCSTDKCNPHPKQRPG

Assay [11] has as its target Albumin (Bos taurus) (UniProt P02769). The assay is described as follows: compounds binding labelled BSA control protein – biochemical, small-molecule microarray, Alexa647 label, 635/667 nm fluorescence, artefact control for SMM control protein annotation, profiling panel (AID 1118).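 Further: score merges 667 nm emission intensity and signal-to-noise per printed compound spot.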 The settings on record: BSA-A647 binding, fluorescence 635 nm, higher = more signal.
The nature of assay [12]: probe aXIP binding to arrayed compounds – biochemical, NeuroSMM set, 635/667 nm fluorescence, primary screen (AID 1119).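 Further: probe is the protein aXip251-270 applied at 1 µg/mL to compound-printed slides; binding of probe to printed compounds measured as 667 nm fluorescence plus signal to noise.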 The settings on record: small-molecule microarray, higher = more signal, called active from +8 up or from −8 down.
Assay [13] can be described thus: probe aNOTCH3 binding on compound microarray – biochemical, small-molecule microarray, 635/667 nm fluorescence, primary screen (AID 1120).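 Further: probe is a biotin-tagged antibody raised against NOTCH3 rather than NOTCH3 protein; score merges spot fluorescence near 667 nm with spot signal to noise.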 The settings on record: higher = more signal.
Assay [14] can be described thus: probe aNOTCH2 binding on compound microarray – biochemical, small-molecule microarray, 635/667 nm fluorescence, primary screen (AID 1121).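 Further: score merges feature fluorescence read at 667 nm with its signal to noise.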 The settings on record: higher = more signal.
The target in assay [15] is Carbonic anhydrase 2 (Homo sapiens) (UniProt P00918). Nature of the assay: compounds binding carbonic anhydrase 2 – biochemical, small-molecule microarray, Alexa647-labelled CAII, profiling panel (AID 1122). The settings on record: CAII-A647 binding fluorescence, higher = more signal.
The nature of assay [16]: COS7 lysate on small-molecule microarray, probe aHis, 635 nm (AID 1123).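 Further: z-score combines 667nm fluorescence intensity with signal-to-noise per printed compound spot.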 The settings on record: COS7 cell lysate, fluorescence, higher = more signal.
A short description of assay [17]: probe aLAP1 signal on lysate-treated microarray – cell lysate, small-molecule microarray, COS7 lysate, primary screen (AID 1124).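 Further: lysate comes from COS7 cells expressing LAP1 and is applied at 0.3 µg/mL; score merges spot fluorescence near 667 nm with signal-to-noise over triplicate slides.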 The settings on record: probe aLAP1, fluorescence, higher = more signal.
The test system of assay [18] is Sam68 (KHDRBS1). Nature of the assay: compounds binding KHDRBS1 protein – biochemical, small-molecule microarray, 635 nm fluorescence, primary screen (AID 1125).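 Further: score merges 667 nm channel intensity with signal to noise over triplicate slides.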 The settings on record: higher = more signal.
The test system of assay [19] is Chordin-like protein 2 (CHRDL2). Nature of the assay: compounds binding chordin-like 2 – biochemical, small-molecule microarray, 635 nm fluorescence, primary screen (AID 1126).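 Further: printed compound slides probed with Chrdl2 protein at 4 µg/mL for 1 h at 4 C; score merges 667 nm emission intensity with signal to noise over three replicate slides.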 The settings on record: fluorescence 635 nm, higher = more signal.
The target of assay [20] is Concanavalin-A (Canavalia ensiformis) (UniProt P02866). The assay is described as follows: compounds binding concanavalin A lectin – biochemical, small-molecule microarray, Alexa647 label, 635 nm, artefact control for SMM control protein annotation, primary screen (AID 1127).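 Further: z combines 667 nm emission intensity with signal-to-noise across three replicate slides.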 The settings on record: ConA-A647 binding fluorescence, higher = more signal.
Concanavalin-A (Canavalia ensiformis), sequence (P02866 whole entry, looked up): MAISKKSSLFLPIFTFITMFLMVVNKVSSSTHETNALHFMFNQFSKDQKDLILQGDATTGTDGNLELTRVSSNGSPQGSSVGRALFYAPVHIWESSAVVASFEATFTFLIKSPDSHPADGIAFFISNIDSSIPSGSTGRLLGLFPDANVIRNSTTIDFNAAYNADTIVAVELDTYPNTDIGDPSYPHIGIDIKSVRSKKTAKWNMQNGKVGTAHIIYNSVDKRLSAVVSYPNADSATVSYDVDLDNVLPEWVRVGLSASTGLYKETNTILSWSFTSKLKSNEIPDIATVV

Albumin (Bos taurus), sequence (P02769 whole entry, looked up): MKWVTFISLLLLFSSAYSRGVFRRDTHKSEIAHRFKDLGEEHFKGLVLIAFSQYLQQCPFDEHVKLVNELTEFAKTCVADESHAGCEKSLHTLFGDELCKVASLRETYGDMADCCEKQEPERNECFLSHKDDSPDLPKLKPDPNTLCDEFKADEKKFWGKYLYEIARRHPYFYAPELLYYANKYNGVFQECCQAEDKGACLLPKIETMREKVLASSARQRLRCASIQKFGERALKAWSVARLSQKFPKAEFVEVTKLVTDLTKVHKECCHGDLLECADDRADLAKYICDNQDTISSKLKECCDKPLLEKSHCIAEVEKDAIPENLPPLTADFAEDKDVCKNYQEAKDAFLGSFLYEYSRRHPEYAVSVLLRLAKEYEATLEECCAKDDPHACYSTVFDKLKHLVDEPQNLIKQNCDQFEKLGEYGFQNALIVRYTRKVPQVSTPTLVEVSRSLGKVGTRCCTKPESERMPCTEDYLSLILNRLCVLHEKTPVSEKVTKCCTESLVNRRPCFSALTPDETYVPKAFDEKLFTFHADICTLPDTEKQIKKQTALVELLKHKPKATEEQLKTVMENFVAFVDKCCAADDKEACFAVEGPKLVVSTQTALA

As to `CCC#CCN(Cc1ccccc1Br)[C@H](/C=C/c1ccccc1)[C@@H](O)Cc1ccccc1`, the composite z-score is -0.0687 in [1]; -0.635 in assay [3]; -0.481 in assay [4]; 0.402 in assay [5]; -0.152 in [6]; -0.138 in [7]. For the same molecule, the composite z-score is -0.326 in assay [8]; -0.613 in [9]; -0.0441 in [10]; -0.904 in [11]; -0.132 in assay [13]; -0.145 in assay [14]. In addition, the composite z-score in assay [15] was -0.225; in assay [16], 0.301; in assay [17], 0.162; in assay [18], -1.13; in [19], -1.16; in [20], -0.779. The same molecule had a z-score in assay [2] of -2.58. The composite Z-score in [12] was 0.12 (inactive).

With `CC/C=C/C(=O)N(C[C@@H]1CCCO1)[C@@H]1CC(C(=O)NCCO)=C[C@H](Oc2c(I)cc(CO)cc2OC)[C@H]1O`, the composite z-score is -0.2 in assay [1]; 0.208 in assay [3]; -0.33 in assay [4]; 0.0262 in [5]; 0.497 in assay [6]; 0.138 in assay [7]. The composite z-score in [8] is 0.124; in assay [9] it was 0.371; in assay [10], 0.515; in assay [11] it was 0.74; in [13], 0.0208; in [14], -0.103. Besides, the composite z-score was 0.721 in assay [15]; 1.42 in [16]; 0.739 in assay [17]; 0.787 in assay [18]; -0.355 in assay [19]; -0.629 in [20]. This molecule also showed a z-score in [2] of -0.277. Besides, the composite Z-score in assay [12] is 0.465 (inactive).

Turning to `Cc1ccc(S[C@]2(C(=O)NC(C)C)CC(=O)N(Cc3cc(C(F)(F)F)cc(C(F)(F)F)c3)[C@@H]2c2ccc(CO)cc2I)cc1`, the composite z-score in assay [1] is 0.785; in [3], -0.832; in [4], -0.502; in assay [5] it was -0.384; in assay [6] it was -0.132; in assay [7], 0.0815. For the same molecule, the composite z-score was -0.036 in [8]; -0.596 in [9]; 0.57 in assay [10]; -1.25 in assay [11]; -0.313 in assay [13]; -0.14 in [14]. In addition, the composite z-score was 0.788 in assay [15]; 1.31 in [16]; 0.917 in [17]; -0.733 in assay [18]; -1.21 in [19]; -0.442 in assay [20]. The molecule further gave a z-score in assay [2] of -0.563. Moreover, the composite Z-score in assay [12] is 0.0296 (inactive).

On to `C=CCC(OC(C)=O)[C@@H]1[C@@H](N(Cc2ccc(-c3cccc(C(F)(F)F)c3)o2)C(=O)Cc2ccc(F)cc2)c2cc(OCCCO)ccc2N1C(=O)c1ccc(-c2ccccc2)cc1` (stereo not given in full), for which the composite z-score in assay [1] was -0.741; in assay [3] it was -0.689; in assay [4] it was -0.679; in [5], 0.671; in assay [6], -0.154; in assay [7], 0.0899. Moreover, the composite z-score was 0.172 in [8]; 0.14 in [9]; -0.227 in assay [10]; -0.701 in assay [11]; -0.0996 in assay [13]; -0.154 in [14]. Moreover, the composite z-score in assay [15] is -0.215; in assay [16], -0.197; in [17], 0.0045; in assay [18], -0.443; in assay [19], -0.294; in [20], -1.04. This molecule had a z-score in assay [2] of -0.583. In addition, the composite Z-score in assay [12] is -0.014 (inactive).

Take `CCCC=C(CCC)[C@@H](NS(=O)(=O)c1ccc(C(F)(F)F)cc1)c1ccc(-c2ccccc2)cc1`: the composite z-score in assay [1] was determined as 1.32; in assay [3], 0.34; in [4] it was 1.06; in assay [5] it was 0.878; in [6], 0.145; in assay [7], 0.217. Also, the composite z-score in assay [8] was 0.157; in assay [9], 0.0541; in [10] it was 0.709; in assay [11], 0.822; in [13], 0.305; in assay [14], -0.0467. In addition, the composite z-score in assay [15] was 0.279; in assay [16] it was 2.24; in assay [17], 0.348; in assay [18] it was 1.21; in assay [19], -0.386; in assay [20], 0.882. Also, in assay [2], the z-score was -1.08. The composite Z-score in [12] was -0.118 (inactive).

Consider `Cc1ccc([C@@H]2CC=C(C(=O)O)[C@H](c3ccccc3)N2S(=O)(=O)c2ccc(C)cc2)cc1`, for which the composite z-score in assay [1] is 0.961; in [3] it was -0.23; in assay [4], 2.35; in [5] it was 0.535; in [6], 0.0599; in assay [7], 0.374. Also, the composite z-score in assay [8] was 1.05; in assay [9], 1.9; in assay [10], 1.79; in assay [11], 1.02; in [13], 0.254; in assay [14] it was 0.0344. The composite z-score is 0.546 in [15]; 2.36 in [16]; 0.581 in assay [17]; 1.31 in assay [18]; -2.11 in [19]; 1.22 in assay [20]. Besides, the z-score in assay [2] stood at 0.712. Moreover, the composite Z-score in assay [12] was 1.1 (inactive).

Consider `CN1CCC(CCCO)=CC1C1CC1` (stereo not given), for which the composite z-score was -0.416 in [1]; 0.637 in [3]; -1.21 in [4]; -1.36 in [5]; -0.172 in assay [6]; -0.138 in assay [7]. Further, the composite z-score in [8] was -0.473; in [9], -0.434; in assay [10] it was -0.234; in assay [11], -0.958; in [13] it was -0.0918; in assay [14], -0.181. Moreover, the composite z-score in assay [15] is 0.299; in assay [16] it was 0.238; in [17], -0.569; in [18], 0.0585; in [19], 0.39; in [20] it was 0.066. In [2], this molecule showed a z-score of 0.306. In addition, the composite Z-score in assay [12] was 3.24 (inactive).
